Source: PubChem BioAssay AID686978 (National Center for Advancing Translational Sciences (NCATS), 2013)
Where “and” joins values, the source holds several entries; their conditions need not be identical. Identical values can stand only once. The whole screen tested about 420,000 compounds, of which about 64,000 (15%) were called active. Not shown: some 27% with an inconclusive outcome. This is one part of a sample in which actives are shown more often than they occur. Unmarked numbers belong to inactive results. Calls follow the shape of the dose curve; as a rule, active = well fitted inhibition curve with a large enough effect; inconclusive = small, poorly fitted or top-dose-only effect; inactive = flat fitted curve, though single readings scatter.

Experiment: qHTS for Inhibitors of human tyrosyl-DNA phosphodiesterase 1 (TDP1): qHTS in cells in absence of CPT; also: nearly all actives have a fitted effect of over 55% in size
Settings: DT40 Tdp1-/- hTDP1 cells, no CPT, ATP luminescence, 48 h; series mostly up to 46.2 µM; activity change, negative = growth inhibition: at the top concentration
Description: Human tyrosyl-DNA phosphodiesterase 1 (TDP1) is a novel repair gene, and we propose to use it as a new target for anticancer drug development. TDP1 is not an essential protein, but under treatment with topoisomerase I poison (camptothecin: CPT), TDP1 works as a critical factor for cell survival. To directly identify novel TDP1 inhibitors active in a cellular environment, we have knocked-out the Tdp1 gene in chicken DT40 cells (Tdp1-/-) and generated a complemented counterpart cells that contains a stable transfection of the human TDP1 gene (Tdp1-/-;hTDP1 cells). For the primary screen, Tdp1-/-;hTDP1 cells will be exposed to small molecules in the presence or absence of CPT, and their growth kinetics will be evaluated after 48 hours by measuring ATP activity. […] The hit compounds will then be evaluated in the presence or absence of CPT using Tdp1-/- cells. […] In tertiary assays, biochemical gel-based assays will be used to assess whether the hit compounds specifically target TDP1.
To this end, we have screened this cell line against the MLSMR in two primary screens. In one screen we add CPT and in the other we screen in the absence of CPT; this AID represents the screen where CPT was absent.
NIH Chemical Genomics Center [NCGC]
NIH Molecular Libraries Probe Centers Network [MLPCN]
Assay Submitter (PI): Yves Pommier, NCI
DT40-hTDP1 cells without 20 nM Camptothecin (add 20 microL of DMSO in 1 L of cell culture medium) were dispensed at 400 cells/5microL/well in tissue culture treated 1536-well white wall/solid bottom assay plates (Greiner Bio-One North America, NC, U.S.A.) using a Multidrop Combi 8 channel dispenser (Thermo Fisher, Waltham, MA, USA). 23 nL compounds and controls were transferred using the pin tool (Kalypsys, San Diego, CA, USA) to the assay plates. The assay plates were then incubated at 37 masculineC for a minimum 48 hr. Three microL of Cell Titer Glo solution was added to the plates and incubated at RT in dark for 30 min. Luminescence was read using ViewLux (Perkin Elmer) with 1 sec exposure slow speed, high gain and 2x binning.
% is scaled to controls: 0 for no effect and ±100 for the full control effect; potency is read from the fitted curve at half-maximal effect.

Compound | Potency | activity change, negative = growth inhibition
Cc1nc2ccccn2c1P(=S)(N1CCCCC1)N1CCCCC1 | 18.4 µM (active) | –
CCC(=O)OC(Cc1ccccc1)(c1ccccc1)C(C)CN(C)C (stereo not given) | – | -21.9%
O=C(NCC(c1cccnc1)N1CCN(c2ccccc2)CC1)Oc1ccccc1 (stereo not given) | – | -19.5%
Cn1cc(C(=O)OCC(=O)N2CCCC2)c2ccccc21 | – | 3.73%
O=c1[nH]c(=O)n(CCc2ccccc2)c(O)c1/C=N/N1CCOCC1 | – | -2.42%
CN(C)CCCN=Cc1c(O)n(Cc2ccco2)c(=O)[nH]c1=O | – | -1.96%
COC(=O)C1=C(c2ccc(OCc3ccccc3)cc2)C[C@@H]2CC[C@H]1N2C(=O)NCc1ccc(Cl)cc1 | 16.4 µM (active) | –
COC(=O)C1=C(c2cc3ccccc3s2)C[C@@H]2CC[C@H]1N2C(=O)NCCO | – | -0.15%
CCCCn1c(O)c(C(CC)=NCc2ccco2)c(=O)[nH]c1=O | inactive | –
COC(=O)C[C@H]1CC[C@H]2NC[C@@H](O)COC[C@@H]2O1 | – | 9.41%
CN(C)P(=S)(Nc1ccccc1)C(Cl)(Cl)Cl (stereo not given) | – | -28.9%
c1csc(CN2CC3(CCNCC3)C2)n1 | – | -19.2%
COC(=O)[C@@]12C[C@@H](CC(=O)NCc3cccc(C(F)(F)F)c3)C(=O)N(Cc3ccco3)C1=CCC(C)(C)C2 | 13 µM (active) | –
CCOP(=O)(OCC)C(Cc1ccccc1)N=C(c1ccccc1)c1ccccc1 (stereo not given) | 14.6 µM (active) | –
CN1CCC(N(C)Cc2cccnc2)CC1 | – | -2.53%
CNC(=S)N/N=C1\C2CN3CCN(C2)CC1(c1ccccc1)C3 | – | 6.18%
O=C(CN1CCCC1=O)NCCc1ccccc1 | – | -11.4%
CC[C@H]1CN2CCc3cc(OC)c(OC)cc3[C@@H]2C[C@@H]1C[C@H]1NCCc2cc(OC)c(OC)cc21 | 150 nM (active) and 36.6 nM (active) | –
CC1=CC(=Cc2sc3ccccc3[n+]2C)C=C(C)O1 | 0.0164 µM (active) | –
C=CCN(CC=C)C(=O)Nc1ccc(OCC)cc1 | – | -15.1%

Compound | Potency | activity change, negative = growth inhibition
O=C(O)/C=C/c1ccc2c(c1)OCO2 | – | 3.92%
Cc1ccc(-n2c(-c3ccc([N+](=O)[O-])cc3)nc3ccccc3c2=O)cc1 | 8.2 µM (active) | –
COc1ccc(CNCCc2c[nH]c3ccccc23)cc1OC | 18.4 µM (active) | –
CCC1(C)CC(CCNCc2ccc(N(C)C)cc2)(c2ccc(F)cc2)CCO1 (stereo not given) | 16.4 µM (active) | –
C#C[C@]1(O)CC[C@H]2[C@@H]3CCC4=C/C(=N/O)CC[C@@H]4[C@H]3CC[C@@]21CC | 21.1 µM (active) | –
NCCc1ccc(S(=O)(=O)F)cc1 | – | 0.906%
C=C(C)C1(CCCC)C(=O)NC(=S)NC1=O | – | -16.4%
C=CCn1c(O)c(/C=N/N2CCOCC2)c(=O)[nH]c1=S | – | 3.41%
CCNc1nc2[nH]c(=O)c3c(c2s1)OC(N)=C(C#N)C3c1cccs1 (stereo not given) | – | -27.5%
O=[N+]([O-])c1ccc(Cl)c(Cl)c1 | – | -16.7%
CCCCCCN=C(CC)c1c(O)n(CCCC)c(=O)[nH]c1=O | 25.9 µM (active) | –
O=C(Nc1ccc(Cl)cc1C(=O)c1ccccc1)c1cc(Cl)cc(Cl)c1 | – | -8.13%
CC[N+](C)(CC)CCC[n+]1c(-c2ccccc2)c2cc(N)ccc2c2ccc(N)cc21 | 2.58 µM (active) | –
COc1ccc(NC(=O)N2CCC3(CC2)OCCO3)c(OC)c1 | – | 7.95%
O=C1NCN(c2ccccc2)C12CCN(C(c1cccs1)c1nnnn1C1CCCCC1)CC2 (stereo not given) | 16.4 µM (active) | –
COC1=CC=C2[C@H]3Cc4ccc(OC)c5c4[C@@]2(CCN3C)C1O5 (stereo not given in full) | – | -16.4%
COP(=O)(OC)C(NC(=O)c1ccc(C)cc1)C(Cl)(Cl)Cl (stereo not given) | – | 4.88%
CCOP(=O)(OCC)C(Nc1cccc(C)c1)c1ccc(F)cc1 (stereo not given) | 16.4 µM (active) | –
CCOC(=O)C1(c2ccccc2)CCN(CC(O)c2ccc(NC(C)=O)cc2)CC1 (stereo not given) | – | -18.1%
CC(=O)c1ccc(S(=O)(=O)N2CCN(c3nc4c(C)c(C)ccc4cc3C#N)CC2)cc1 | 12.6 µM (active) | –

Compound | Potency | activity change, negative = growth inhibition
CCCCC/C=C\C/C=C\C/C=C\C/C=C\CCCCCC(=O)NCCO | – | -2.9% [at 4.12 µM]
COc1ccc(CNCCc2ccc3c(c2)OCO3)c(OC)c1OC | – | -22.3%
COc1ccc(C2Oc3c(I)c(OC)cc(OC)c3CC2O)cc1OC (stereo not given) | – | -14.9%
CCCCCCCCCCCCn1ccc(=N)cc1 | 0.411 µM (active) | –
COC([CH2][Hg])CNC(=O)c1ccccc1OCC(=O)O (stereo not given) | 1.68 µM (active) | –
COC(=O)C1=C(c2ccc(Cl)c(C(F)(F)F)c2)C[C@@H]2CC[C@H]1N2C(=O)NC(C)C | 20.6 µM (active) | –
OCC#CC[N+]1(CC#Cc2ccccc2)CCCC1 | – | 26.8%
CCc1nnc(NS(=O)(=O)c2ccc(N=Cc3c(O)n(-c4ccccc4)c(=O)[nH]c3=O)cc2)s1 | – | -5.93%
Fc1ccc(N2CCN(Cc3ccc4c(c3)OCO4)CC2)cc1 | – | -7.95%
C[C@@]12CCC3C(CC[C@@H]4CC(O)CC[C@@]34C)C1CCC2O (stereo not given in full) | – | 7.33%
CC(=O)N(C1=NCCCS1)c1ccccc1F | – | -3.5%
CCOP(=O)(OCC)C(NC(=O)c1ccc(OC)cc1)C(Cl)(Cl)Cl (stereo not given) | – | -5.09%
N[C@H](Cc1o[nH]c(=O)c1Cl)C(=O)O | – | -6.29%
CC1CNCCN1c1ccc(Cl)cc1 (stereo not given) | – | -20.8%
CCCN(C/C=C/I)C1CCc2ccc(O)cc2C1 (stereo not given) | 20.6 µM (active) | –
Cc1cc(-c2ccc(N)c(C)c2)ccc1N | – | -2.65%
CCOc1cccc(=NC2CCCCC2)c2c(C)[nH]c(C)c12 | 5.8 µM (active) | –
c1ccc2sc(N3CCNCC3)nc2c1 | – | -0.512%
CC12CN3CC(C)(CN(C1)C3c1cccs1)C2 (stereo not given) | – | -6.5%
CCN(CC)C(=O)Oc1ccc(NC(=O)N2CCOCC2)cc1 | – | -9.37%
